Source: PubChem BioAssay (National Center for Advancing Translational Sciences (NCATS))
An excerpt weighted towards active compounds, which were near 7% of everything screened.
BAZ2B inh = qHTS Assay for Inhibitors of BAZ2B; Bromodomain adjacent to zinc finger domain protein 2B (Homo sapiens), Q9UIF8; AlphaScreen BAZ2B-H3K14Ac peptide displacement; Potency, µM (series often up to 114 µM), usual class: inhibitors; 360,000 compounds, 4.4% hits; AID 504333, 2011; further: nearly all actives have a fitted effect of over 60% in size
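Compounds, titrated to a top concentration of 110 uM, were incubated 30 min at room temperature with preformed BAZ2B/acetyl-K14 H3 peptide complex (50 nM each). Proximity signal was measured by AlphaScreen after 20 min with beads.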
PLK1 PBD inh = qHTS for Inhibitors of PLK1-PDB (polo-like kinase 1 - polo-box domain): Primary Screen; 360,000 compounds, 2.8% hits; Potency, µM, most hits filed as inhibitors; Plk1 PBD binding of FITC phosphopeptide, fluorescence polarization; AID 720504, 2013; Serine/threonine-protein kinase PLK1 (Homo sapiens), P53350; further: series mostly up to about 57 µM; nearly all actives have a fitted effect of over 65% in size
JMJD2A Tudor = qHTS Assay for Inhibitors of JMJD2A-Tudor Domain; Lysine-specific demethylase 4A (Homo sapiens), O75164; AlphaScreen JMJD2A-Tudor / H3K4me3 peptide binding; Potency, µM (highest dose often 114 µM), actives largely listed as inhibitors; 390,000 compounds, 4.4% hits; AID 504339, 2011; further: nearly all actives have a fitted effect of over 50% in size
HP1b binding inh = HTS for Inhibitors of HP1-beta Chromodomain Interactions with Methylated Histone Tails; Potency, µM (titrated, usually from 114 µM), usual class: inhibitors; Chromobox protein homolog 1 (Homo sapiens), P83916; AlphaScreen HP1-beta / biotin-H3K9me3 peptide binding; 390,000 compounds, 0.56% hits; further: nearly all actives have a fitted effect of over 70% in size
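HP1-beta protein (50 nM final) preincubated 30 min at room temperature with biotinylated H3(1-18)K9me3 peptide (50 nM) in PBS pH 7.4, 0.01% Tween-20, then compound added for 30 min. AlphaScreen streptavidin donor/nickel chelate acceptor beads (10 ug/mL final), 30 min dark, luminescence read.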
PI5P4Ka inh = qHTS for Inhibitors of phosphatidylinositol 5-phosphate 4-kinase (PI5P4K); AID 652105, 2013; PI5P4Kalpha enzyme, ADP-Glo luminescence, 60 min; hits give low values; 330,000 compounds, 1.2% hits; max response, %; Phosphatidylinositol 5-phosphate 4-kinase type-2 alpha (Homo sapiens), P48426; active means max response of -50% or lower; inconclusive means between -30% and -50%; inactive means -30% or higher; further: value at the top dose of about 77 µM
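Human PI5P4Kalpha with substrate in 0.038 M HEPES pH 7.4, 0.28 mM EGTA, 0.1% CHAPS, 5% DMSO; reaction started with 5 microM ATP (final), 60 min at room temperature. ADP formed read by ADP-Glo luminescence.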
KAT2A inh = qHTS Assay for Inhibitors of GCN5L2; Histone acetyltransferase KAT2A (Homo sapiens), Q92830; GCN5L2 HAT assay, ThioGlo1 CoA-SH fluorescence; Potency, µM (series often up to 58.9 µM), actives largely listed as inhibitors; 390,000 compounds, 0.21% hits; AID 504327, 2011
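Preincubate 20nM GCN5L2 with compound 15 min, RT → add 50uM ThioGlo1 + 75uM H3(1-25) + 70uM acetyl-CoA → read fluorescence 0 and 20 min. Primary qHTS; fluorescent artifacts likely.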
A number is an active result; n = inactive; u = inconclusive; x = no result shown; [ ] = another dose, or the depositor's remark. Unless noted, the call rests on the fitted dose curve; in most records, active means well fitted curve in the direction sought with a large enough effect; inconclusive means small, poorly fitted or top-dose-only effect, or another doubt; inactive means no such curve, though single readings can be large; an effect the other way counts as inactive or inconclusive.

SMILES | BAZ2B inh | PLK1 PBD inh | JMJD2A Tudor | HP1b binding inh | PI5P4Ka inh | KAT2A inh
CC1CCC2(C1)N=C(Nc1nc3ccccc3o1)NC1=C2C(=O)CCC1 (centres undefined) | x | x | 56µM | x | x | x
Cc1ccc(-c2cc(C(=O)NC3CCCCC3)no2)cc1 | n | n | n | n | n | n
Cc1cccc(Cc2c(C)nc3nc(SCC(=O)NCc4ccccc4)nn3c2C)c1 | n | x | n | n | x | n
CS(=O)(=O)Nc1ccc(C2=NN(C(=O)c3ccco3)C(c3ccco3)C2)cc1 (centres undefined) | u | n | n | n | n | n
CCOC(=O)CNC(=O)C1CCCCC1 | x | x | n | n | x | x
COc1cccc(CN2CCN(C(=O)CC(C)C)CC2)c1 | 56µM | n | 5.6µM | n | n | n
COc1ccc(C2CC(=O)N(CC(=O)Nc3cccc(C)c3C)c3ccccc3S2)cc1OC (centres undefined) | n | x | n | n | x | n
CN1CCN(C2=Cc3cc(Cl)ccc3Sc3cc(F)ccc32)CC1 | 22.4µM | n | 56.2µM | n | n | n
CCCC(C)C(=O)Nc1ccc(S(=O)(=O)Nc2nccs2)cc1 (centres undefined) | 50µM | n | n | n | n | n
C#CCOCCOCCOCCNc1nc(N2CCN(C(=O)Cn3cc(CCCN=C(N)N)nn3)CC2)nc(N2CCN(C(=O)[C@H](CCCCN)n3cc(CCCC)nn3)CC2)n1 | 79µM | n | n | n | n | n
Cc1nc2nc(SCc3ccc(F)cc3Cl)nn2c(C)c1Cc1ccccc1 | n | x | n | n | x | n
CCn1nc(CC(=O)Nc2nnc(CC(=O)N3CCCC3)s2)c2ccccc2c1=O | n | n | n | n | n | n
CC(Nc1ccc(F)cc1)=[N+](C)CCNS(=O)(=O)c1ccc(Cl)cc1 | 50.1µM | u | 20µM | u | u | n
COc1cc(=O)[nH]c(SCC(=O)Nc2nc3c(s2)CCCC3)n1 | n | 12µM | 32µM | n | n | n
C=CCn1c(SCC(=O)c2ccc(O)c(O)c2)nnc1-c1ccccc1OC | 50.1µM | n | u | n | n | n
Cc1occc1-c1nnc(SCc2cc(=O)n3cc(Br)ccc3n2)n1C | 56µM | n | u | n | n | n
CCC(CN(C)C)Oc1cc(NCc2ccccc2)c2ncn(C(C)C)c2c1 (centres undefined) | x | u | 89µM | n | n | n
C=CCn1c(SCC(=O)c2ccc(O)c(O)c2)nnc1-c1cccnc1 | 35µM | n | n[11.4 µM] | 25µM | -51 | u
Cc1ccc(C)c(OCC(=O)OCC(=O)Nc2c(C)nn(-c3ccccc3)c2C)c1 | n | n | n | n | n | n
CCc1ccc(NC(=O)C(C)OC(=O)C2CCN(c3ccc(C(F)(F)F)cn3)CC2)cc1 (centres undefined) | n | n | n | n | n | n
CCCCn1c(CCn2nc(C)c(Br)c2C)n[nH]c1=S | n | n | 28.2µM | n | x | n
CN1CCN(C2=Cc3ccccc3Sc3cc(F)c(F)cc32)CC1 | 44.7µM | n | u | u | n | n
CC(=O)c1ccc(N2CCN(C(=O)c3cc4c(s3)CCCC4)CC2)cc1 | n | n | n | n | n | n
CC1=C(c2ccc(C)cc2)S(=O)(=O)N(Cc2ccc(C(=O)Nc3ccc(C)c(F)c3)cc2)C1=O | n | x | n | u | x | n
COc1ccc(C2NC(=O)NC(C)=C2C(=O)OC2CCC(C)CC2)cc1 (centres undefined) | n | n | n | n | n | n
SMILES | BAZ2B inh | PLK1 PBD inh | JMJD2A Tudor | HP1b binding inh | PI5P4Ka inh | KAT2A inh
COc1ccc(-c2c(=O)n(OCc3ccccc3[N+](=O)[O-])c3ccccc3[n+]2[O-])c(OC)c1 | n | n | n | n | n | n
COc1ccc(S(=O)(=O)N2CCN(C3Cc4ccccc4C3)CC2)cc1 | n | n | n | n | n | n
O=C(c1ccc(-c2ccccc2Cl)o1)N1CCC1 | n | n | n | n | n | n
Cc1sc(N/N=C/c2cc([N+](=O)[O-])ccc2O)nc1-c1ccccc1 | n | 15µM | 22µM | n | u | n
CCOCCCNC(=O)CSCc1nc(-c2ccc(SC)cc2)oc1C | n | 29.9µM | n | n | n | n
CC(=O)Nc1ccc(SCC(=O)c2ccc(Br)s2)cc1 | 50µM | 4.7µM | u | u | n | n
O=C(O)c1cc(Cl)ccc1-c1ccc(/C=C/c2cc(C(F)(F)F)[nH]c(=O)n2)o1 | n | n | n | n | -53 | n
COc1ccccc1NS(=O)(=O)c1ccc2c(c1)NC(=O)C(C)S2 (centres undefined) | n | 27µM | n | n | n | n
CC1=NN(C(N)=S)C(=O)C1N=Nc1ccccc1O (centres undefined) | 50µM | n | 56µM | n | n | n
Cc1noc(C)c1COc1ccccc1C(=O)Nc1cccc(S(=O)(=O)N(C)C)c1 | n | n | n | n | n | n
COc1ccc(C(=O)N=c2nc(-c3ccccc3)n(-c3ccccc3)s2)cc1 | x | x | n | n | x | x
C/C(=N\NS(=O)(=O)c1ccc(Cl)c([N+](=O)[O-])c1)c1ccc(C)o1 | 79µM | u | u | n | n | n
CC1(C)CC2CC(C)(CN2C(=O)c2ccc([N+](=O)[O-])cc2[N+](=O)[O-])C1 (centres undefined) | n | n | n | n | n | n
COC(=O)C(C)Sc1ccc2nnc(-c3ccccc3)n2n1 (centres undefined) | x | n | n | n | n | n
Cc1cccc(NC(=O)C2CCCN2S(=O)(=O)c2ccc3nc(-c4ccccc4)[nH]c3c2)c1 (centres undefined) | u | x | n | n | x | n
O=C(c1ccc2c(c1)OCCO2)N1CCN(c2ccccn2)CC1 | n | n | n | n | n | n
COc1ccccc1N1CCN(CCc2n[nH]c(=S)n2-c2ccccc2)CC1 | 50µM | n | 18µM | n | x | n
O=C(NC1CC1)c1ccc2nc([C@@H]3O[C@H](CO)[C@H](O)[C@H](O)[C@H]3O)[nH]c2c1 | x | n | x | x | n | x
O=C(O)c1ccc(N/N=C/c2ccc(OC(=O)c3cccc(Cl)c3)cc2)cc1 | 50µM | 21µM | n[11.4 µM] | u | n | n
CN(C)c1ccc(N=Nc2nccs2)cc1 | x | n | x | x | n | x
